Here are results for 6 compounds from PubChem BioAssay (EPA / NIEHS).

The term AC50 denotes the concentration at which the activity in the assay is half-maximal.

Read-out in assay [1]: Urokinase-type plasminogen activator receptor (uPAR), PLAUR (gene 5329)
Nature of the assay: BSK_4H_uPAR: BioMAP Diversity Plus: 4H Assay for Urokinase-type plasminogen activator receptor (uPAR) Biomarker Activity (AID 2283030). The note with it: primary human endothelial cells (HUVEC); actives raise or lower the signal. The method in brief: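 Primary human umbilical vein endothelial cells were exposed to chemical for 24 h before cell-surface uPAR was quantified by ELISA. Activity was fitted bidirectionally against the DMSO negative control baseline.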

Read-out in assay [2]: Vascular cell adhesion molecule 1 (VCAM1), VCAM1 (gene 7412)
Kind of assay: BSK_4H_VCAM1: BioMAP Diversity Plus: 4H Assay for Vascular cell adhesion molecule 1 (VCAM1) Biomarker Activity (AID 2283033).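 On outcome: cell-surface VCAM-1 protein measured by ELISA.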 The note with it: primary human endothelial cells (HUVEC); actives raise or lower the signal. The method in brief:
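HUVEC, 24 h post-dose; VCAM-1 by ELISA. Bidirectional curve fit vs DMSO baseline. Parallel SRB total-protein stain (0.1% SRB after 10% TCA fixation, 560 nm) for cytotoxicity.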

Read-out in assay [3]: Interferon-gamma inducible Protein 10 (IP10), CXCL10 (gene 3627)
Nature of the assay: BSK_BE3C_IP10: BioMAP Diversity Plus: BE3C Assay for Interferon-gamma inducible Protein 10 (IP10) Biomarker Activity (AID 2283034). The conditions noted are these: primary human bronchial epithelial cells; actives raise or lower the signal. The procedure, abridged: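 ELISA readout of IP-10 in BE3C system: primary human bronchial epithelial cells, 24 h post-dosing; bidirectional curve fit vs DMSO baseline.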

Read-out in assay [4]: Transforming growth factor beta 1 (TGFb1), TGFB1 (gene 7040)
Nature of the assay: BSK_BE3C_TGFb1: BioMAP Diversity Plus: BE3C Assay for Transforming growth factor beta 1 (TGFb1) Biomarker Activity (AID 2283036;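 on outcome: TGF-b1 protein level measured by ELISA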). The note with it: primary human bronchial epithelial cells; actives raise or lower the signal. The method in brief: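 Read-out: ELISA for TGF-b1 in primary human bronchial epithelial cultures, 24 h post-dose. Bidirectional curve fitting vs DMSO control; gain or loss of signal both scored.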

Read-out in assay [5]: Plasminogen activator inhibitor-1 (PAI1), SERPINE1 (gene 5054)
Nature of the assay: BSK_BE3C_PAI1: BioMAP Diversity Plus: BE3C Assay for Plasminogen activator inhibitor-1 (PAI1) Biomarker Activity (AID 2283037). The note with it: primary human bronchial epithelial cells; actives raise or lower the signal. The procedure, abridged: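 ELISA read-out of PAI-1 from human bronchial epithelial primary cells, 24 h post-dosing; bidirectional curve fit vs DMSO baseline, gain or loss of signal scored.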

Read-out in assay [6]: urokinase plasminogen activator (uPA), PLAU (gene 5328)
Nature of the assay: BSK_BE3C_uPA: BioMAP Diversity Plus: BE3C Assay for urokinase plasminogen activator (uPA) Biomarker Activity (AID 2283038).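 On outcome: uPA protein level quantified by ELISA in cell cultures; uPA read one day after compound addition.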 The note with it: primary human bronchial epithelial cells; actives raise or lower the signal. The procedure, abridged:
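Human primary bronchial epithelial cells were exposed to chemical for 24 h, then uPA levels were measured by ELISA. Responses were fitted bidirectionally against DMSO as negative control and baseline. Parallel SRB staining of total protein gauged overt cytotoxicity.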

Read-out in assay [7]: Urokinase-type plasminogen activator receptor (uPAR), PLAUR (gene 5329)
Nature of the assay: BSK_BE3C_uPAR: BioMAP Diversity Plus: BE3C Assay for Urokinase-type plasminogen activator receptor (uPAR) Biomarker Activity (AID 2283039).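 On outcome: cells exposed to compound for one day before measurement.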 The conditions noted are these: primary human bronchial epithelial cells; actives raise or lower the signal. The method in brief: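 ELISA readout of uPAR on human lung primary bronchial epithelial cells, 24 h post-dosing. Bidirectional curve fit relative to DMSO vehicle baseline; gain or loss of signal both scored.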

Read-out in assay [8]: Interleukin-6 (IL6), IL6 (gene 3569)
Nature of the assay: BSK_CASM3C_IL6: BioMAP Diversity Plus: CASM3C Assay for Interleukin-6 (IL6) Biomarker Activity for (AID 2283040). The note with it: primary human coronary artery smooth muscle cells; actives raise or lower the signal.

Read-out in assay [9]: Tissue plasminogen activator (tPA), PLAT (gene 5327)
Nature of the assay: BSK_BE3C_tPA: BioMAP Diversity Plus: BE3C Assay for Tissue plasminogen activator (tPA) Biomarker Activity (AID 2283041).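 On outcome: tPA level quantified by ELISA one day after compound addition.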 The note with it: primary human bronchial epithelial cells; actives raise or lower the signal. The method in brief: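 ELISA read-out of tPA on human primary bronchial epithelial cells, 24 h post-dosing; bidirectional fit vs DMSO negative control/baseline.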

Read-out in assay [10]: Interleukin-8 (IL8), CXCL8 (gene 3576)
Nature of the assay: BSK_CASM3C_IL8: BioMAP Diversity Plus: CASM3C Assay for Interleukin-8 (IL8) Biomarker Activity (AID 2283042).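 Further: IL-8 protein level quantified by ELISA.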 The note with it: primary human coronary artery smooth muscle cells; actives raise or lower the signal.

Read-out in assay [11]: Human Leukocyte Antigen - DR isotype (HLADR), HLA-DRA (gene 3122)
Nature of the assay: BSK_CASM3C_HLADR: BioMAP Diversity Plus: CASM3C Assay for Human Leukocyte Antigen - DR isotype (HLADR) Biomarker Activity (AID 2283043).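 Further: cell-surface HLA-DR protein level quantified by ELISA.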 The conditions noted are these: primary human coronary artery smooth muscle cells; actives raise or lower the signal.

Read-out in assay [12]: Macrophage colony-stimulating factor (MCSF), CSF1 (gene 1435)
Kind of assay: BSK_CASM3C_MCSF: BioMAP Diversity Plus: CASM3C Assay for Macrophage colony-stimulating factor (MCSF) Biomarker Activity (AID 2283044).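 Further: M-CSF protein amount quantified by ELISA after 24 h exposure.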 The note with it: primary human coronary artery smooth muscle cells; actives raise or lower the signal.

Read-out in assay [13]: Low-density lipoprotein receptor (LDLR), LDLR (gene 3949)
Kind of assay: BSK_CASM3C_LDLR: BioMAP Diversity Plus: CASM3C Assay for Low-density lipoprotein receptor (LDLR) Biomarker Activity (AID 2283045).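 Further: LDLR protein level on the cell surface quantified by ELISA.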 The note with it: primary human coronary artery smooth muscle cells; actives raise or lower the signal.

Read-out in assay [14]: Monocyte Chemoattractant Protein-1 (MCP1), CCL2 (gene 6347)
Nature of the assay: BSK_CASM3C_MCP1: BioMAP Diversity Plus: CASM3C Assay for Monocyte Chemoattractant Protein-1 (MCP1) Biomarker Activity (AID 2283046).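 Further: MCP-1 level quantified by ELISA 24 h after dosing.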 The note with it: primary human coronary artery smooth muscle cells; actives raise or lower the signal.

Assay [15] is described as follows: BSK_CASM3C_Proliferation: Cell Proliferation Assessment in the BioMAP Diversity Plus: CASM3C Assay (AID 2283047).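 Further: sulforhodamine B total protein stain as relative cell number at 560 nm; sub-confluent cells exposed 48 h before staining; fitted both ways against DMSO so gain or loss of cell number.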 The note with it: primary human coronary artery smooth muscle cells.
Read-out in assay [16]: Monokine induced gamma interferon (MIG), CXCL9 (gene 4283)
Nature of the assay: BSK_CASM3C_MIG: BioMAP Diversity Plus: CASM3C Assay for Monokine induced gamma interferon (MIG) Biomarker Activity (AID 2283048). The note with it: primary human coronary artery smooth muscle cells; actives raise or lower the signal.

Read-out in assay [17]: serum amyloid A (SAA), SAA1 (gene 6288)
Kind of assay: BSK_CASM3C_SAA: BioMAP Diversity Plus: CASM3C Assay for serum amyloid A (SAA) Biomarker Activity (AID 2283049).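 Further: SAA protein level quantified by ELISA.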 The note with it: primary human coronary artery smooth muscle cells; actives raise or lower the signal.

Read-out in assay [18]: Vascular endothelial growth factor receptor 2 (Homo sapiens) (UniProt P35968)
Nature of the assay: BSK_4H_VEGFRII: BioMAP Diversity Plus: 4H Assay for Vascular endothelial growth factor receptor 2 (VEGFR2) Biomarker Activity (AID 2283031).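 On AC50: cell-surface VEGFR2 protein level quantified by ELISA.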 The conditions noted are these: primary human endothelial cells (HUVEC); actives raise or lower the signal. The procedure, abridged:
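Primary human umbilical vein endothelial cells in the BioMAP 4H system were dosed with test chemical, and 24 h later VEGFRII was measured by ELISA. Activity was fitted bidirectionally against DMSO as negative control and baseline.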

Read-out in assay [19]: Human Leukocyte Antigen - DR isotype (HLADR), HLA-DRA (gene 3122)
Kind of assay: BSK_BE3C_HLADR: BioMAP Diversity Plus: BE3C Assay for Human Leukocyte Antigen - DR isotype (HLADR) Biomarker Activity (AID 2283032). The conditions noted are these: primary human bronchial epithelial cells; actives raise or lower the signal. The procedure, abridged: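 Primary human bronchial epithelial cells (BE3C); 24 h chemical exposure; HLA-DR by ELISA; bidirectional curve fit vs DMSO baseline.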

Read-out in assay [20]: Monokine induced gamma interferon (MIG), CXCL9 (gene 4283)
Kind of assay: BSK_BE3C_MIG: BioMAP Diversity Plus: BE3C Assay for Monokine induced gamma interferon (MIG) Biomarker Activity (AID 2283035). The conditions noted are these: primary human bronchial epithelial cells; actives raise or lower the signal. The method in brief:
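hu bronchial epithelial 1° cells, 24 h cpd; MIG by ELISA; bidirectional fit, DMSO = baseline.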

The structures appear in SMILES notation. Values joined by “and” are separate entries in the source; they are usually repeats but may differ in a detail not shown here. Identical values can stand only once. More than one record can exist for a structure, and the calls need not agree. Active and inactive are the calls of the source. How the source made its calls: active means hit-call score of the fitted dose curve at least 0.9, where 1 is the maximum; inactive means score below 0.9.

For `C=CCC1=C(C)C(OC(=O)C2C(C=C(C)C)C2(C)C)CC1=O` (stereo not given), the AC50 in assay [1] is 38.4 µM (active) and 32.8 µM (active); in [2] it was 31.6 µM (active) [middle of 4 runs]; in [3], 35 µM (active) and 39 µM (active); in assay [7] it was 0.223 µM (active); in assay [11] it was 31.7 µM (active) and 32 µM (active) and 27.9 µM (active); in assay [13], 16.8 µM (active) and 21 µM (active). Moreover, the AC50 in assay [15] was 34.4 µM (active) [middle of 4 runs]; in assay [17], 4.17 µM (active). Moreover, the result in [1], in assay [3], in assay [4], in [5], in assay [6] and in [7] was inactive. For the same compound, the outcome in assay [8], in [9], in [10], in assay [11], in assay [12] and in assay [13] was inactive. In addition, the outcome in [14], in assay [16] and in assay [17] was inactive.
Take `Cc1c(F)c(F)c(COC(=O)C2C(/C=C(\Cl)C(F)(F)F)C2(C)C)c(F)c1F` (stereo not given): the result in [1], in assay [18], in assay [19], in assay [2], in [3] and in assay [4] was inactive. Also, the result in assay [5], in [6], in assay [7], in assay [8], in assay [9] and in [10] was inactive. For the same compound, the outcome in assay [11], in [12], in assay [13], in assay [14], in assay [15] and in [16] was inactive. In addition, the outcome in assay [17] was inactive.
Regarding `CNC(=O)ON=CC(C)(C)SC`, the result in assay [1], in assay [19], in [2], in assay [3], in assay [4] and in [5] was inactive. Besides, the result in assay [6], in assay [7], in assay [8], in [9], in assay [10] and in assay [11] was inactive. The outcome in assay [12], in [13], in [14], in assay [15] and in assay [16] was inactive. The AC50 in assay [17] was 1.35 µM (active).
Regarding `CC(C)(C)c1ccc(CSc2cnn(C(C)(C)C)c(=O)c2Cl)cc1`, the result in [1], in assay [2], in [6], in [7], in assay [8] and in assay [9] was inactive. Moreover, the result in assay [10], in [11], in assay [12], in assay [14], in [16] and in [17] was inactive. Moreover, the AC50 in assay [18] is 12.3 µM (active); in [3] it was 23.5 µM (active); in assay [4], 0.832 µM (active); in [5], 14.2 µM (active); in assay [13], 20 µM (active); in [15] it was 6.17 µM (active).
As to `CCCC1COC(Cn2cncn2)(c2ccc(Cl)cc2Cl)O1` (stereo not given), the outcome in assay [1], in [19], in assay [2], in [3], in [4] and in assay [5] was inactive. The result in assay [6], in assay [7], in assay [8], in assay [9], in [10] and in [11] was inactive. Further, the result in assay [12], in assay [13], in assay [14], in [15], in assay [16] and in assay [17] was inactive.
As for `CCc1nn(C)c(C(=O)NCc2ccc(C(C)(C)C)cc2)c1Cl`, the AC50 in assay [1] is 33 µM (active); in assay [19] it was 18.3 µM (active); in assay [2] it was 6.81 µM (active); in [3], 25.7 µM (active); in [20], 29.4 µM (active); in [5] it was 31.9 µM (active). Further, the AC50 was 30.6 µM (active) in [6], 27.3 µM (active) in assay [7], 20 µM (active) in [9] and 14.4 µM (active) in assay [15]. Besides, the result in assay [4], in assay [8], in assay [10], in assay [11], in assay [12] and in assay [13] was inactive. Moreover, the result in assay [14], in [16] and in assay [17] was inactive.
